Laboratory results: PubChem BioAssay (Tox21)
Results filed as inconclusive are left out. Activity calls are given as the source filed them. Unless noted, calls follow the shape of the dose curve; as a rule, active = well fitted curve in the direction sought with a large enough effect in the repeat runs; inconclusive = weak or mixed curves; inactive = no such curve, though single readings can be large; an effect the other way counts as inactive or inconclusive.

What was measured:
[1] = A CellTox Green Cytotoxicity Assay to monitor cytotoxicity in HEK293 cells - 32 hour (AID 1224881); also: nearly all actives have a fitted effect of over 40% in size
Summary of the method: (§1)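 Fluorescence from a DNA-binding dye excluded by viable cells was measured repeatedly in the same HEK293 wells (600 cells/well) during continuous compound exposure at 37 C. Each assay gives one read point: 0, 8, 16, 24, 32 or 40 h.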

[2] = A CellTox Green Cytotoxicity Assay to monitor cytotoxicity in HepG2 cells - 0 hour (AID 1224882); also: nearly all actives have a fitted effect of over 35% in size
Summary of the method: (§2)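 Real-time cytotoxicity: fluorescence of a cell-impermeant cyanine dye binding DNA of dead HepG2 cells, measured repeatedly (0–40 h) during compound exposure at 37 C. Cells seeded 600/well with reagent, dosed after 5 h.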

[3] = A CellTox Green Cytotoxicity Assay to monitor cytotoxicity in HepG2 cells - 32 hour (AID 1224883); also: nearly all actives have a fitted effect of over 50% in size
Summary of the method: as §2

[4] = A CellTox Green Cytotoxicity Assay to monitor cytotoxicity in HEK293 cells - 8 hour (AID 1224884); also: nearly all actives have a fitted effect of over 35% in size
Summary of the method: as §1

[5] = qHTS RealTime-Glo MT Cell Viability Assay in HepG2 cells - 16 hour (AID 1224885); also: nearly all actives have a fitted effect of over 50% in size
Summary of the method: (§3)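 Cells + NanoLuc/prosubstrate dispensed (600 cells/well) → 5 h at 37 C/5% CO2 → compounds in DMSO transferred → 40 h incubation at 37 C, luminescence read at 0, 8, 16, 24, 32, 40 h.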

[6] = qHTS RealTime-Glo MT Cell Viability Assay in HEK293 cells - 24 hour (AID 1224886); also: top concentration of the series differs between compounds; nearly all actives have a fitted effect of over 50% in size
Summary of the method: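 Tox21 10K qHTS, HEK293, 600 cells/well, RealTime-Glo reagent co-dispensed with cells; 5 h preincubation, compound by pintool, 37 C, luminescence at 0–40 h.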

[7] = qHTS RealTime-Glo MT Cell Viability Assay in HEK293 cells - 8 hour (AID 1224887); also: top concentration of the series differs between compounds; nearly all actives have a fitted effect of over 50% in size
Summary of the method: (§4)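 Luminescence, which tracks viable cell number through reduction of the prosubstrate to a NanoLuc substrate, was read over continuous 37 C culture. Cells (600/well) were premixed with reagent and rested 5 h before 23 nL of compound in DMSO was pinned.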

[8] = A CellTox Green Cytotoxicity Assay to monitor cytotoxicity in HEK293 cells - 16 hour (AID 1224888); also: nearly all actives have a fitted effect of over 35% in size
Summary of the method: as §1

[9] = qHTS RealTime-Glo MT Cell Viability Assay in HepG2 cells - 0 hour (AID 1224889); also: nearly all actives have a fitted effect of over 50% in size
Summary of the method: as §3

[10] = A CellTox Green Cytotoxicity Assay to monitor cytotoxicity in HepG2 cells - 8 hour (AID 1224890); also: nearly all actives have a fitted effect of over 45% in size
Summary of the method: as §2

[11] = qHTS assay to identify small molecule antagonists of the estrogen receptor alpha (ER-alpha) signaling pathway using the BG1 cell line in the presence of 0.1 nM 17-beta-estradiol - cell viability counter screen (AID 1259241); also: nearly all actives have a fitted effect of over 40% in size
Summary of the method: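 Viability in VM7Luc4E2 cells after 22 hr compound exposure under 0.1 nM 17beta-estradiol stimulation, by CellTiter-Fluor.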

[12] = qHTS assay to identify small molecule antagonists of the androgen receptor (AR) signaling pathway using the MDA cell line in the presence of 0.5 nM R1881 - cell viability counter screen (AID 1259242); also: nearly all actives have a fitted effect of over 45% in size
Summary of the method: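 Live-cell protease activity was measured by CellTiter-Fluor fluorescence after 30 min. Before that, MDA-kb2 MMTV-luciferase cells had 16 hr at 37C without CO2, exposed to test compounds and 0.5 nM R1881 final.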

[13] = biological target: Estrogen receptor (Homo sapiens) (UniProt P03372); test: qHTS assay to identify small molecule antagonists of the estrogen receptor alpha (ER-alpha) signaling pathway using the BG1 cell line in the presence of 0.1 nM 17-beta-estradiol (AID 1259244); also: nearly all actives have a fitted effect of over 50% in size
Summary of the method: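 Luciferase luminescence (ONE-Glo, 30 min at room temperature) was read after 22 hr at 37C exposure to compounds plus 17beta-estradiol at 0.1 nM final. Cells were VM7Luc4E2 with endogenous ER-alpha and an ERE-driven luciferase, pre-cultured 5 days in hormone-depleted medium.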

[14] = qHTS assay to identify small molecule HDAC inhibitors (AID 1259364); also: top concentration of the series differs between compounds; nearly all actives have a fitted effect of over 45% in size
Summary of the method: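 Luminescence read after 30 min room-temperature HDAC-Glo incubation measures cellular class I/II HDAC activity. Compounds were applied for 2 hr at 37 C to HCT-116 wild-type cells seeded the day before.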

[15] = qHTS assay to identify small molecule HDAC inhibitors - cell viability counter screen (AID 1259365)
Summary of the method: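 Cytotoxicity was gauged in wild-type HCT-116 cells after a brief 2hr treatment with DMSO-dissolved compounds at 37C and 5% CO2, using CellTiter-Glo luminescence developed for 30min at room temperature.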

[16] = qHTS assay to identify small molecule agonists of the sonic hedgehog signaling (Shh) pathway - cell viability counter screen (AID 1259366); also: nearly all actives have a fitted effect of over 50% in size
Summary of the method: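 Stable Gli1-Luc NIH/3T3 clone, 2,000 cells/well. Compound exposure 24hr at 37C. Read-out: CellTiter-Fluor fluorescence.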

[17] = qHTS assay to identify small molecule antagonists of the sonic hedgehog signaling (Shh) pathway - cell viability counter screen (AID 1259367); also: nearly all actives have a fitted effect of over 55% in size
Summary of the method: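 Fluorescence read-out (CellTiter-Fluor, 1 hr at 37C) taken after 23 hr compound treatment of 3T3 Gli1-Luc cells stimulated with conditioned medium. Cells were seeded at 2,000 per well and pre-incubated 4 hr.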

[18] = qHTS RealTime-Glo MT Cell Viability Assay in HEK293 cells - 0 hour (AID 1224880); also: top concentration of the series differs between compounds; nearly all actives have a fitted effect of over 45% in size
Summary of the method: as §4

[19] = qHTS assay to identify small molecule phospholipidosis (PLD) inducers (AID 1259344; active = well fitted curve in the direction sought with a large enough effect; an effect the other way counts as inactive or inconclusive)
Summary of the method: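 Read-out is LipidTOX Red fluorescence (ex 595/em 615) imaged in HepG2 cells after 24 h compound exposure at 37 C, with Hoechst nuclear counterstain (ex 352/em 461) allowing per-cell normalisation.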

[20] = biological target: Androgen receptor (Homo sapiens) (UniProt P10275); test: qHTS assay to identify small molecule antagonists of the androgen receptor (AR) signaling pathway using the MDA cell line in the presence of 0.5 nM R1881 (AID 1259243); also: nearly all actives have a fitted effect of over 50% in size
Summary of the method: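 Luminescent reporter readout (ONE-Glo, 30 min, room temperature) after 16 hr co-treatment of MDA-kb2 cells with test compounds and 0.5 nM R1881 final, at 37C without CO2. The MMTV-driven luciferase responds to both AR and GR.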
% is scaled to controls: 0 for no effect and ±100 for the full control effect.

Chain of Estrogen receptor (Homo sapiens) (P03372 whole entry, looked up): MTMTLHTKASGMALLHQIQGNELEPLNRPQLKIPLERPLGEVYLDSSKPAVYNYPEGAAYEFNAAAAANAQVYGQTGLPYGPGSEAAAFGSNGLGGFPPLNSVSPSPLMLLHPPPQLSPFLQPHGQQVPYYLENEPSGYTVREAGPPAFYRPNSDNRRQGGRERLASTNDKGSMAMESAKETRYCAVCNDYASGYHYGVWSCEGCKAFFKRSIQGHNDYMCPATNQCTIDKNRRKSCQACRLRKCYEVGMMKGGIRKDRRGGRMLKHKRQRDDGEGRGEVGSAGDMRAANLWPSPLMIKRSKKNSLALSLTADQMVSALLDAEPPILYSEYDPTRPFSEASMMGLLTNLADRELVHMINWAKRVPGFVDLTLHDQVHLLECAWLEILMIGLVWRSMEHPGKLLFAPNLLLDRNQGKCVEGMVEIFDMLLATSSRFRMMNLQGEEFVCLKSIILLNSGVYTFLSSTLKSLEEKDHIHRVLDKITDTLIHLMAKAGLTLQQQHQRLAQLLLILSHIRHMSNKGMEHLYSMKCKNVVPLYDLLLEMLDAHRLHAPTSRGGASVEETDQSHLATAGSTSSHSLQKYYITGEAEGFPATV
Chain of Androgen receptor (Homo sapiens) (P10275 whole entry, looked up): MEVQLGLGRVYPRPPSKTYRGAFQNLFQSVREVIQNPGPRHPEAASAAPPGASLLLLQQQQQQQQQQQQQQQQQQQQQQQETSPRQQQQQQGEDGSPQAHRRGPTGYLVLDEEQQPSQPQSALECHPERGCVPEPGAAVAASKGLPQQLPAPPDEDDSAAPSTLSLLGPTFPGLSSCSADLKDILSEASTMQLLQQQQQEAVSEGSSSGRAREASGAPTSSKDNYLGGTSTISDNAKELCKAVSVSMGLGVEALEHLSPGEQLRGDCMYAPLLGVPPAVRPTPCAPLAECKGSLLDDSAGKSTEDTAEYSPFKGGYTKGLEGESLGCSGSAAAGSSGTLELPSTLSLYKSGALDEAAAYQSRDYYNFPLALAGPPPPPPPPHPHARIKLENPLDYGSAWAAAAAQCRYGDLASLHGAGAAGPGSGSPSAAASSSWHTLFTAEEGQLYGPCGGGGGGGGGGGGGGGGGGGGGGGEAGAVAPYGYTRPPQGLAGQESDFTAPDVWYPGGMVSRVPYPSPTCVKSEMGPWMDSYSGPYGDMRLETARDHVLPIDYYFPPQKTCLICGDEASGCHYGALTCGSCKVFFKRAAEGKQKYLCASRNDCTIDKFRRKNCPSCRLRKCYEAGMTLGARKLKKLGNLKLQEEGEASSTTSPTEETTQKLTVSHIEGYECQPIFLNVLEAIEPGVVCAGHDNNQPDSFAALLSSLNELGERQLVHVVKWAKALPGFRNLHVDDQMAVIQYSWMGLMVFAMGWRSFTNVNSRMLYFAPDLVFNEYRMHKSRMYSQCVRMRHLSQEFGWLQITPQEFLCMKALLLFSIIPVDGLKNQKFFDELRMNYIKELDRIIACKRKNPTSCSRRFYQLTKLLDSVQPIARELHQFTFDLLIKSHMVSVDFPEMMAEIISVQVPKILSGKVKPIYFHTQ

CCO[Si](CCC1CCC2OC2C1)(OCC)OCC (centres undefined)
inactive: Potency [1] | Potency [2] | Potency [3] | Potency [4] | Potency [5] | Potency [6] | Potency [7] | Potency [8] | Potency [9] | Potency [10] | outcome [11] | Potency [12] | outcome [13] | Potency [14] | outcome [15] | Potency [16] | Potency [17]

NCCc1cnc[nH]1
inactive: Potency [18] | Potency [1] | Potency [2] | Potency [4] | Potency [5] | Potency [6] | Potency [7] | Potency [8] | Potency [9] | Potency [10] | outcome [11] | Potency [12] | Potency [14] | outcome [15] | Potency [16] | Potency [17]

CC(C)=CCCC(C)CC(=O)O (centres undefined)
inactive: Potency [18] | Potency [1] | Potency [2] | Potency [4] | Potency [5] | Potency [6] | Potency [7] | Potency [9] | Potency [10] | outcome [11] | Potency [12] | Potency [14] | outcome [15] | Potency [16] | Potency [17]

Cc1cc(O)cc2c1O[C@](C)(CCC[C@H](C)CCC[C@H](C)CCCC(C)C)CC2
inactive: Potency [18] | Potency [1] | Potency [2] | Potency [4] | Potency [5] | Potency [6] | Potency [8] | Potency [9] | Potency [10] | outcome [11] | Potency [12] | outcome [13] | Potency [19] | Potency [14] | outcome [15] | Potency [16] | Potency [17]

CCSC(=O)N(CC(C)C)CC(C)C
inactive: Potency [1] | Potency [2] | Potency [3] | Potency [4] | Potency [5] | Potency [6] | Potency [7] | Potency [8] | Potency [9] | Potency [10] | outcome [11] | Potency [12] | Potency [20] | outcome [13] | Potency [14] | outcome [15] | Potency [16] | Potency [17]

CCc1nccnc1CC
inactive: activity change, negative = cytotoxicity [18] -3.54% [at 15.8 µM] | Potency [1] | cytotoxicity [2] -0.271% [at 15.8 µM] | cytotoxicity increase [4] -4.27% [at 15.8 µM] | activity change, negative = cytotoxic [5] -1.18% [at 15.8 µM] | activity change, negative = cytotoxicity [6] 6.29% [at 15.8 µM] | activity change, negative = cytotoxicity [7] -0.69% [at 15.8 µM] | activity change, negative = cytotoxicity [9] -0.513% [at 15.8 µM] | cytotoxicity increase [10] 4% [at 15.8 µM] | activity change, negative = cytotoxicity [11] -0.0848% [at 19 µM] | viability change, negative = cytotoxic [12] 6.4% [at 19 µM] | activity change, negative = inhibition [13] 2.66% [at 19 µM] | activity change, negative = inhibition [14] 0.718% [at 19 µM] | activity change, negative = cytotoxicity [15] 0.191% [at 19 µM] | viability change, negative = cytotoxic [16] 3.6% [at 19 µM] | Potency [17]

CC[N+](C)(C)c1cccc(O)c1
inactive: Potency [18] | Potency [1] | Potency [2] | Potency [4] | Potency [5] | Potency [7] | Potency [8] | Potency [10] | outcome [11] | Potency [12] | Potency [19] | Potency [14] | outcome [15] | Potency [16] | Potency [17]
